Measurements published in PubChem BioAssay (NCI).
About 83,000 compounds went through this panel and 20% of them were active in at least one assay; those are over-represented in the sample as a whole.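 Testing used 96-well plates and a 48-hour single-concentration exposure. Example: -40 means 40% of the starting cells died.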 Active and inactive are the calls of the source. How the source made its calls: active means growth percent below 10; inactive means the rest.

How the values were obtained:
Test in all cases: NCI-60 one-dose screen, 48 h (100 = growth as untreated, 0 = no growth, -100 = all killed)
Settings in all cases: 10 µM unless noted
[1] = system: SK-MEL-2 melanoma
[2] = system: SN12C renal
[3] = system: UO-31 renal
[4] = system: TK-10 renal
[5] = system: ACHN renal
[6] = system: CAKI-1 renal
[7] = system: A498 renal
[8] = system: CCRF-CEM leukemia
[9] = system: MOLT-4 leukemia
[10] = system: EKVX NSCLC

Measured: growth

O=C(CN1CCCCCC1)Nc1nc2ccc(NCc3ccc(Cl)cc3)cc2s1
inactive: [1] 109% | [2] 95.5% | [3] 88.6% | [4] 110% | [5] 88.7% | [6] 86.1% | [7] 110% | [8] 93% | [9] 92.4%

Nc1nc(N)c2c(n1)NC(c1ccc(Cl)cc1)C1CCc3ccccc3C1=N2 (configuration not stated)
inactive: [1] 102% | [2] 65.9% | [3] 55.8% | [4] 49.2% | [5] 52.7% | [6] 37% | [7] 69.5% | [8] 51.5% | [9] 22.5%

CNC(=O)c1cc(Oc2ccc3c(c2)sc2nc(-c4ccc(OC)cc4)cn23)ccn1
inactive: [1] 44.2% | [2] 69.7% | [3] 52.2% | [4] 21.1% | [5] 83.8% | [6] 85.5% | [7] 16.9% | [9] 76.6%

COc1cc2c(c(OC)c1OC)C(=O)CC(c1cccc(NC(=O)c3ccc(C#N)cc3)c1)O2 (configuration not stated)
inactive: [1] 69% | [2] 83% | [3] 62.8% | [4] 89.4% | [5] 81.2% | [6] 77.1% | [7] 82.2% | [8] 25.3% | [9] 27%

CN1CCN(C(=S)SCCCCOc2cc(=O)oc3ccccc23)CC1
inactive: [1] 73.9% | [2] 88.5% | [3] 72.3% | [4] 93.3% | [5] 92.9% | [6] 93.7% | [7] 74.7% | [8] 72.5% | [9] 73.2%

Cc1ccc2nc(NC(=O)CSc3nc(-c4ccccc4)c(C#N)c4nnnn34)sc2c1
inactive: [1] 109% | [2] 111% | [3] 80.2% | [4] 141% | [5] 106% | [6] 94.6% | [7] 109% | [8] 106% | [9] 99.4%

COc1ccc(C(=S)N2CCN(c3ccc(Cl)cc3)CC2)cc1
inactive: [1] 97.7% | [2] 85.4% | [3] 81.9% | [4] 101% | [5] 94.8% | [6] 105% | [7] 107% | [8] 90.3% | [9] 76.8%

CCN1C(=O)N(CC)C2C1NC(=S)N2/N=C/c1ccc(OC)cc1 (configuration not stated)
inactive: [1] 65% | [10] 79.6% | [2] 62.6% | [3] 51.8% | [4] 79.8% | [5] 64% | [6] 32.9% | [7] 29.9% | [9] 47.7%

Oc1c(CN2CCCC2)cc(CSCc2ccccc2)c2cccnc12
inactive: [1] 11.3% | [2] 17.6% | [4] 22.4%
active: [3] -18% | [5] 5.28% | [6] 7.37% | [7] 9.44% | [8] -14.9% | [9] -14.4%

C[C@H](CCCC(=O)NCC#CCN1CCN(C)CC1)[C@H]1CC[C@H]2[C@@H]3CC[C@@H]4CC(=O)CC[C@]4(C)[C@H]3CC[C@]12C
inactive: [10] 93.5% | [2] 86% | [3] 64.5% | [4] 99% | [5] 105% | [6] 108% | [7] 75.4% | [8] 81.2% | [9] 84.3%

O=c1c2c3c(sc2n2c(-c4cc(-c5ccccc5)no4)nnc2n1Cc1ccccc1)CCCC3
active: [3] -41.9% | [6] -67.8%
inactive: [10] 80% | [2] 90.8% | [4] 120% | [5] 95.4% | [7] 82.2% | [8] 34.8% | [9] 55%

FC(F)(F)Oc1cccc(-c2cnc3ccc(-c4ccncc4)nn23)c1
active: [3] 0.42% | [5] -0.133% | [6] 7.75% | [8] 4.57% | [9] 4.08%
inactive: [10] 28.4% | [2] 13.2% | [4] 17.3% | [7] 23%
